In PubChem BioAssay AID743156 (Broad Institute, 2013):
This is one part of the list. A number with no mark means an inactive call.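 Rule for the calls: active = mean inhibition across replicates of at least 20% with every single replicate also at 20% or more; inconclusive = mean inhibition at least 20% but some replicate falls below 20%; inactive = mean inhibition under 20% and not all replicates reach it.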

Test system: PglD UDP-4-amino-sugar N-acetyltransferase (Campylobacter jejuni)
Test: PglD acetyltransferase inhibitors, confirmation, biochemical, DTNB absorbance, single point, cherry-picked samples (AID 743156);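 note: initial rate of CoA release by acetyl transfer from AcCoA to the UDP-4-amino sugar; 0% = median of neutral control wells and 100% = median of positive control wells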
Conditions: Purified C. jejuni PglD, DTNB absorbance 412 nm; at 20 µM; hits give high values

**Q.** How did the inhibition turn out when `c1ccc2sc(N3CCNCC3)nc2c1` was run?
**A.** 8.98%
